Assay results reported in PubChem BioAssay (NCI).
Several values for one entry are separate records, joined by “and”; a condition that tells them apart may be missing. Identical values can stand only once. The panel holds about 83,000 compounds, 20% with a hit somewhere; the sample as a whole holds those more often.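 Note: values are percent growth. 100 is the growth of untreated cells, values between 100 and 0 indicate rising inhibition; between -100 and 0 indicates cell death.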 Activity calls are given as the source filed them. How the source made its calls: active means growth percent below 10; inactive means the rest.

Key:
Assay in all cases: NCI-60 one-dose screen, 48 h (100 = growth as untreated, 0 = no growth, -100 = all killed)
Settings in all cases: 10 µM unless noted
SK-MEL-2 melanoma = test system: SK-MEL-2 melanoma
EKVX NSCLC = test system: EKVX NSCLC
SN12C renal = test system: SN12C renal
UO-31 renal = test system: UO-31 renal
TK-10 renal = test system: TK-10 renal
ACHN renal = test system: ACHN renal
CAKI-1 renal = test system: CAKI-1 renal
A498 renal = test system: A498 renal
CCRF-CEM leukemia = test system: CCRF-CEM leukemia
MOLT-4 leukemia = test system: MOLT-4 leukemia

Measured: growth

CC(C)(C)OC(=O)NCCc1ccc(N)cc1
inactive: SK-MEL-2 melanoma 86.1% | EKVX NSCLC 101% | SN12C renal 91.8% | UO-31 renal 72% | TK-10 renal 92.7% | ACHN renal 105% | CAKI-1 renal 98.2% | A498 renal 92.5% | CCRF-CEM leukemia 85.5% | MOLT-4 leukemia 92.8%

Nc1[nH][nH]c(=O)c1N=Nc1ccccc1
inactive: SK-MEL-2 melanoma 122% and 100% | EKVX NSCLC 85.3% and 91.3% | SN12C renal 97.6% and 106% | UO-31 renal 82.7% and 85.1% | TK-10 renal 112% and 109% | ACHN renal 91.2% and 104% | CAKI-1 renal 104% | A498 renal 86.8% and 86.2% | CCRF-CEM leukemia 108% | MOLT-4 leukemia 121% and 100%

O=C(c1ccccc1)C1(Br)CCCCC1
inactive: SK-MEL-2 melanoma 104% | EKVX NSCLC 87.3% | SN12C renal 93.6% | UO-31 renal 82.2% | TK-10 renal 103% | ACHN renal 100% | CAKI-1 renal 89% | A498 renal 102% | CCRF-CEM leukemia 97.5% | MOLT-4 leukemia 103%

CCNC1=CC(=O)c2ncccc2C1=O
active: SN12C renal -32.2%
inactive: SK-MEL-2 melanoma 26.9% | EKVX NSCLC 72.6% | UO-31 renal 48.4% | TK-10 renal 83.6% | ACHN renal 59% | CAKI-1 renal 55.8% | A498 renal 80.8% | CCRF-CEM leukemia 76.7% | MOLT-4 leukemia 52.6%

N=C(N)N1CCc2ccccc2C1
inactive: SK-MEL-2 melanoma 128% | EKVX NSCLC 66% and 97% | SN12C renal 90.8% and 99.6% | UO-31 renal 82.8% and 86.8% | TK-10 renal 106% and 110% | ACHN renal 101% | CAKI-1 renal 74.5% and 101% | A498 renal 58.3% | CCRF-CEM leukemia 91.9% | MOLT-4 leukemia 88.3% and 106%

Cc1cc2nc3ccc(=[N+](C)C)cc-3sc2cc1N
-33.5% (active) and 20.3% (inactive): SK-MEL-2 melanoma
8.95% (active) and 36.6% (inactive): UO-31 renal
active: SN12C renal -65.9% and -66.4% | ACHN renal -73.1% and 9.45% | CCRF-CEM leukemia -7.13% and -12.1% | MOLT-4 leukemia -10.7% and -19.8%
inactive: EKVX NSCLC 38.7% and 24.3% | CAKI-1 renal 12% and 27.6% | A498 renal 74.9% and 65.4%
-12.3% (active) and 14.7% (inactive): TK-10 renal

COc1ccc(CCNC(=S)NN)cc1OC
inactive: SK-MEL-2 melanoma 118% | EKVX NSCLC 103% | SN12C renal 117% | UO-31 renal 90.2% | TK-10 renal 120% | ACHN renal 102% | CAKI-1 renal 108% | A498 renal 106% | CCRF-CEM leukemia 92.5% | MOLT-4 leukemia 108%

COC(=O)c1nc(=S)[nH]c(C(=O)OC)c1C(=O)c1ccccc1
inactive: SK-MEL-2 melanoma 104% | EKVX NSCLC 107% | SN12C renal 99.2% | UO-31 renal 85.3% | TK-10 renal 113% | ACHN renal 101% | CAKI-1 renal 87% | A498 renal 114% | CCRF-CEM leukemia 103% | MOLT-4 leukemia 112%

NC(=O)Cc1nc(O)cc(=O)[nH]1
inactive: SK-MEL-2 melanoma 102% | EKVX NSCLC 103% | SN12C renal 96.2% | UO-31 renal 95.4% | TK-10 renal 94% | ACHN renal 107% | CAKI-1 renal 99.2% | A498 renal 85.6% | CCRF-CEM leukemia 88.3% | MOLT-4 leukemia 95.6%

CCN(CC)CCNC(=O)c1ccc(NCN2C(=O)NC(c3ccccc3)(c3ccccc3)C2=O)cc1
inactive: SK-MEL-2 melanoma 106% and 112% | EKVX NSCLC 90.6% and 95.3% | SN12C renal 107% and 105% | UO-31 renal 86.6% and 67.1% | TK-10 renal 115% and 114% | ACHN renal 107% and 104% | CAKI-1 renal 90.5% and 88.1% | A498 renal 81.1% and 205% | CCRF-CEM leukemia 101% | MOLT-4 leukemia 102% and 108%

CCOC(=O)C1=C(C)NC(C)=C(C(=O)OCC)C1
inactive: SK-MEL-2 melanoma 109% and 110% | EKVX NSCLC 109% | SN12C renal 94.7% and 109% | UO-31 renal 98.9% and 90.4% | TK-10 renal 107% and 101% | ACHN renal 109% and 105% | CAKI-1 renal 113% and 97.6% | A498 renal 112% | CCRF-CEM leukemia 86.9% and 56% | MOLT-4 leukemia 134% and 101%

CC1=CC(=O)C=CC1=Nc1ccc(N(C)C)cc1
inactive: SK-MEL-2 melanoma 44.6% | SN12C renal 90.6% and 46.4% | UO-31 renal 65.6% and 50.7% | TK-10 renal 126% and 115% | ACHN renal 96.6% and 55.3% | CAKI-1 renal 87.1% and 67.3% | A498 renal 92.7% and 121% | MOLT-4 leukemia 50.4% and 12%
active: EKVX NSCLC -44.9% | CCRF-CEM leukemia -28.7%

COc1ccc(CCO)cc1
inactive: SK-MEL-2 melanoma 91.7% | EKVX NSCLC 107% | SN12C renal 100% | UO-31 renal 96.9% | TK-10 renal 96.3% | ACHN renal 103% | CAKI-1 renal 102% | A498 renal 97.2% | CCRF-CEM leukemia 101% | MOLT-4 leukemia 60.7%

COC(=O)c1nc(N)nc(C(=O)OC)c1C(=O)c1cccc2ccccc12
inactive: SK-MEL-2 melanoma 106% | EKVX NSCLC 103% | SN12C renal 99.5% | UO-31 renal 89.7% | TK-10 renal 97.5% | ACHN renal 106% | CAKI-1 renal 96.3% | A498 renal 105% | CCRF-CEM leukemia 101% | MOLT-4 leukemia 112%

CCCCCCCCCCCCCCCCC(=O)O
inactive: SK-MEL-2 melanoma 103% | EKVX NSCLC 106% | SN12C renal 103% | UO-31 renal 85.7% | TK-10 renal 86.6% | ACHN renal 112% | CAKI-1 renal 104% | A498 renal 115% | CCRF-CEM leukemia 91.5% | MOLT-4 leukemia 95%

CCCCOC1NC(=O)NC(=O)C1(F)C(=O)OCC (stereo not given)
inactive: SK-MEL-2 melanoma 97.8% and 101% | EKVX NSCLC 74.8% | SN12C renal 90.2% and 59.9% | UO-31 renal 55.2% and 51.3% | TK-10 renal 65.5% and 71.7% | ACHN renal 82% and 67.4% | CAKI-1 renal 45.3% and 62.3% | A498 renal 78.9% and 112% | CCRF-CEM leukemia 72.6% | MOLT-4 leukemia 92% and 65.2%

CCn1c2ccc(N(C)C)cc2c2cc(N(C)C)ccc21
inactive: SK-MEL-2 melanoma 104% | EKVX NSCLC 88% | SN12C renal 104% | UO-31 renal 94.5% | TK-10 renal 118% | ACHN renal 99.9% | CAKI-1 renal 98.4% | A498 renal 86.2% | CCRF-CEM leukemia 85.5% | MOLT-4 leukemia 96.9%

COCCNC(C)=O
inactive: SK-MEL-2 melanoma 105% | EKVX NSCLC 105% | SN12C renal 97.7% | UO-31 renal 98.2% | TK-10 renal 102% | ACHN renal 110% | CAKI-1 renal 98.5% | A498 renal 89.6% | CCRF-CEM leukemia 113% | MOLT-4 leukemia 119%

Cc1ccc(NC(=S)N/C=C(\c2ccccc2)S(=O)Cc2ccccc2)c(C)c1 (stereo not given)
inactive: SK-MEL-2 melanoma 103% | EKVX NSCLC 86.7% | SN12C renal 98.9% | UO-31 renal 80.2% | TK-10 renal 109% | ACHN renal 103% | CAKI-1 renal 87.5% | A498 renal 103% | CCRF-CEM leukemia 97.3% | MOLT-4 leukemia 94.3%

CCOC(=O)C1=CC(=O)CC(C)(C)O1
-47.2% (active) and 106% (inactive): MOLT-4 leukemia
inactive: SK-MEL-2 melanoma 114% | EKVX NSCLC 104% and 126% | SN12C renal 110% and 102% | UO-31 renal 92.5% and 101% | TK-10 renal 96.1% and 107% | ACHN renal 102% and 106% | CAKI-1 renal 99.7% and 104% | A498 renal 108% and 105% | CCRF-CEM leukemia 90% and 104%
